Results filed as inconclusive are left out. A number with no mark means an inactive call. Calls of active or inactive are those of the source.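 Rule for the calls: active = cell viability at or below a set limit in both duplicate runs, the limit being the all-compound median minus 4 SD (cut at about 23% in these data, passing the limit was not always enough); inconclusive = no clear call, values can overlap the other calls; inactive = the rest.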

The assay can be described thus: viability of HCT116 without oncogenic beta-catenin – human colon tumor cells, pilot screen (AID 823).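 Note: 0% = wells killed by 20 µM Hyamine and 100% = untreated DMSO cell wells.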 Particulars: HCT116 beta-catenin knockout viability, CellTiter-Glo, 60 h; at 10 µM; active compounds read low. For orientation: In ATP-based viability assays light output follows the ATP content of the culture.
The viability is a read-out of living cells in per cent, often relative to untreated cells. For `CCCC(=O)Nc1nc2c(OC)ccc(OC)c2s1`, the viability was 93.5%.

Turning to `COc1ccc(N(CC(=O)NCc2ccccc2OC)S(=O)(=O)c2c(C)nn(C)c2C)cc1`, the viability is 99.6%.

Regarding `O=C(c1ccc(CS(=O)(=O)c2ccc(Br)cc2)o1)N1CCN(c2ncccn2)CC1`, the viability is 86.2%.

As to `COc1ccc(C2C(C(=O)Nc3cc(C)on3)c3ccccc3C(=O)N2C)cc1OC` (configuration not stated), the viability is 102%.

Turning to `O=C(O)CC1Sc2ccccc2NC1=O` (configuration not stated), the viability is 90.2%.

Turning to `C=CCNc1nc2c(c(=O)[nH]c(=O)n2C)n1Cc1cccc(C)c1`, the viability is 102%.

For the compound `CCOC(=O)C1=C(C)S/C(=C\N(C)C)C1=O`, the viability was 98.6%.

For the compound `COc1cccc(NC(=O)CSc2ncnc3c2oc2ccccc23)c1`, the viability was 94.2%.

As for `CCCCCCNC(=O)C(C(=O)OCC)C1CCCCC1` (configuration not stated), the viability is 84%.

In the case of `COc1ccc(-c2cc3ccccc3n2CC(O)CN2CCN(CCO)CC2)cc1` (configuration not stated), the viability was 80.3%.

Take `CC(=O)c1c(Nc2ccc3c(c2)OCCO3)oc(C)cc1=O`: the viability is 110%.

Consider `COc1ccc(-c2noc(CN3CCN(c4ccccc4)CC3)n2)cc1`, for which the viability was 93.6%.

In the case of `O=C1CSC(=S)N1Cc1cccnc1`, the viability was 8.06% (active).

For the compound `COc1ccc(NC(=O)C2CCCN2S(=O)(=O)c2ccc(F)cc2)cc1` (configuration not stated), the viability was 109%.

As for `CCCCCCn1c(CN2CCN(CCO)CC2)nc2c1c(=O)n(C)c(=O)n2C`, the viability was 86.2%.

In the case of `Cc1nn(-c2ccccc2)c2sc(C(=O)n3cccn3)cc12`, the viability is 89.8%.

For `Cc1cc(NC(=O)CSc2ccc3nnc(-c4ccccn4)n3n2)no1`, the viability was 102%.
